Bioassay records (PubChem BioAssay)
This is a sample that favours compounds with a hit; in the whole collection about 6.4% have one here.
KinaseGlo FLuc: blocks Kinase-Glo luciferase, a counter-screen artifact. Q27757. Kinase-Glo luciferase, ATP luminescence, 8 min. Potency, µM (titrated, usually from 38.3 µM), for the others: at the highest dose activity change, negative = inhibition, most hits filed as inhibitors. 0.28% of 200,000 active. AID 1379; further: nearly all actives have a fitted effect of over 60% in size
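Inhibition of Kinase-Glo luciferase light generation was assessed at 10 uM ATP in pH 7.2 imidazole buffer, with luminescence measured after eight minutes at ambient temperature.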
VP16 counter: Gal4-VP16 reporter inhibition counter-screen; Drosophila S2 Gal4-VP16 UAS-luciferase, luminescence, 20 h; Potency, µM (series often up to 53.6 µM), for the others: top-dose activity, negative = inhibition, hits mostly inhibitors; 3.5% of 310,000 active;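 further: Gal4-VP16 expression switched on by copper sulfate through the metallothionein promoter; nearly all actives have a fitted effect of over 50% in size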
RORgamma inh: ROR gamma (mouse) transcription inhibition; P51450; Drosophila S2 Gal4-RORgamma UAS-luciferase reporter, 20 h; Potency, µM (highest dose often 53.6 µM), without a hit: top-dose activity change, negative = inhibition, most hits filed as inhibitors; 5.4% of 310,000 active; AID 2551; further: nearly all actives have a fitted effect of over 60% in size
Target sequence (P51450 whole entry, looked up, the tested form may be a part): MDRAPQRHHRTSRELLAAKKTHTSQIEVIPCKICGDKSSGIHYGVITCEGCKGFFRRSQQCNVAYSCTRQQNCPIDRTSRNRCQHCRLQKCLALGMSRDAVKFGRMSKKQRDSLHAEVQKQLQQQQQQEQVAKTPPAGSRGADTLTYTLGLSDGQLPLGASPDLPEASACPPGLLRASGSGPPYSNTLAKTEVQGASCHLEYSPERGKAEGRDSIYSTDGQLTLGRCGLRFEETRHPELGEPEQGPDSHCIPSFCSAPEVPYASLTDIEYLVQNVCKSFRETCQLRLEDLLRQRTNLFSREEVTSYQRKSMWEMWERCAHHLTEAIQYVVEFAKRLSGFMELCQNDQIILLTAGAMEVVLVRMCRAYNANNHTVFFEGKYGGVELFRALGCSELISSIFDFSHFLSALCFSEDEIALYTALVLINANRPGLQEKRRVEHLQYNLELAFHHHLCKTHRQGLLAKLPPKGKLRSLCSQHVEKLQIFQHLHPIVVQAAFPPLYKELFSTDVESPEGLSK
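Drosophila S2 cells stably expressing Gal4-DBD/mouse RORγ fusion under metallothionein promoter plus UAS-luciferase; compound 1 h, then 700 uM CuSO4 induction for 20 h at ambient temperature; inhibition read as reduced luminescence.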
* = called active by the depositor; [ ] = another dose, or the depositor's remark. The call rests on the fitted dose curve; in most records, active means well fitted curve in the direction sought with a large enough effect; inconclusive means small, poorly fitted or top-dose-only effect, or another doubt; inactive means no such curve, though single readings can be large; an effect the other way counts as inactive or inconclusive. On the % scale 0 is the no-effect control and ±100 the full control effect; potency means the concentration at half of the fitted maximal effect.

Cc1ccc(NC(=S)N2CCN(Cc3ccccc3)CC2)cc1 was read as KinaseGlo FLuc -1%, VP16 counter -1% and RORgamma inh 7.9µM*.
COc1cccc2sc(Nc3nc(-c4ccccn4)cs3)nc12 was read as RORgamma inh 0.045µM*.
For Cc1ccc(-c2nc(N)s[n+]2-c2ccccc2)cc1 the results were KinaseGlo FLuc inconclusive, VP16 counter -7% and RORgamma inh -10%.
For O=C(Nc1ccc(N2CCCC2)c(Cl)c1)c1ccccc1[N+](=O)[O-] the results were KinaseGlo FLuc 0%, VP16 counter 0% and RORgamma inh 34%.
O=C(Cc1ccc(-n2c(=O)[nH]c3ccsc3c2=O)cc1)N1CCN(c2ccc(Cl)cc2)CC1 was read as KinaseGlo FLuc 0%, VP16 counter 2% and RORgamma inh 15%[10 µM].
C/C(=N\NC(=O)C(N)=O)c1ccc(O)cc1O was read as KinaseGlo FLuc 0%, VP16 counter -18% and RORgamma inh 13%.
Screening Cc1ccccc1NC(=S)NCCc1ccc(S(N)(=O)=O)cc1 returned KinaseGlo FLuc 1%, VP16 counter -3% and RORgamma inh 2%.
For CCN1C(=O)/C(=C\C=C2/C=CC=CN2CC)SC1=S the results were KinaseGlo FLuc inconclusive, VP16 counter inconclusive and RORgamma inh 8.9µM*.
CCOC(=O)c1c(-c2cccs2)csc1NC(=O)CN(CC)CC was read as KinaseGlo FLuc 1%, VP16 counter 0% and RORgamma inh inconclusive.
CN(CC(=O)Nc1ccccc1Br)C(=O)c1ccc(-c2ccc(Cl)cc2)o1 was read as VP16 counter 5.6µM* and RORgamma inh inconclusive.
Screening CN(C(=O)c1nn(C)c2c1CSc1ccccc1-2)c1ccccc1Cl returned VP16 counter 7% and RORgamma inh 30%.
For O=C(CCl)Nc1cc(-c2ccccc2)nn1-c1ccccc1 the results were KinaseGlo FLuc -6%, VP16 counter inconclusive and RORgamma inh 14µM*.
CN(C)CCNC(=O)/C(=C/c1ccc(-c2cccc(Cl)c2)o1)NC(=O)c1ccccc1 was read as KinaseGlo FLuc 3%, VP16 counter inconclusive and RORgamma inh 3.2µM*.
CC(C)S(=O)(=O)c1csc(C(=O)Nc2ccc(F)cc2)c1N was read as VP16 counter -5% and RORgamma inh inconclusive.
For COc1ccc2[nH]cc(S(=O)(=O)c3ccc(C)cc3)c2c1 the results were VP16 counter -12% and RORgamma inh -3%.
For CC[C@@H](c1ccccc1)n1c(=O)n2n(c1=O)[C@H]1[C@H](O)[C@H]3O[C@@H]3/C(=N/OCC(C)C)[C@@H]1CC2 the results were VP16 counter 5%[10 µM] and RORgamma inh -1%[10 µM].
`CCNc1ncc2ncc(=O)n(Cc3ccc(F)cc3)c2n1` gave VP16 counter -10% and RORgamma inh -1%.
Screening CCOc1cc2[nH]c(=S)n(CCOC)c(=O)c2cc1OCC returned KinaseGlo FLuc -1%, VP16 counter 8.9µM* and RORgamma inh 2.8µM*.
`O=C(CCn1c(=S)[nH]c2cc3c(cc2c1=O)OCO3)N1CCc2ccccc2C1` gave KinaseGlo FLuc 3%, VP16 counter -12% and RORgamma inh -13%.
N#CC1(c2ccc(NC(=O)c3ccccc3)cc2)CCCC1 was read as KinaseGlo FLuc inconclusive, VP16 counter 3% and RORgamma inh 1%.
CC1=C(C(=O)N2CCCC(C(=O)c3cccc4ccccc34)C2)OCCO1 (stereo not given) was read as KinaseGlo FLuc -1%, VP16 counter 13µM* and RORgamma inh inconclusive.
For Cc1cc(C)nc(Nc2ncc(O)n2-c2ccc(C)c(Cl)c2)n1 the results were KinaseGlo FLuc 2%, VP16 counter inconclusive and RORgamma inh 11µM*.
Screening O=C(COC(=O)c1ccc(CO)cc1)Nc1ccc(OC(F)F)cc1 returned KinaseGlo FLuc 2%, VP16 counter -14% and RORgamma inh 2%.
For C[C@H]1C[C@H]2[C@@H]3CCC4=CC(=O)C=C[C@]4(C)[C@@]3(F)[C@@H](O)C[C@]2(C)[C@@]1(O)C(=O)CO the results were VP16 counter 3% and RORgamma inh 3%.
Screening CC(C)c1ccccc1NC(=O)c1cccnc1 returned KinaseGlo FLuc -4%, VP16 counter 4% and RORgamma inh -1%.
For COc1ccccc1CNC(=O)c1sccc1-c1ccccc1 the results were VP16 counter 10% and RORgamma inh 3%.
Cc1nnc(N2CCCC(C(=O)NCc3ccccc3F)C2)c2nn(-c3ccccc3)c(C)c12 (stereo not given) was read as VP16 counter 0% and RORgamma inh 0%.
For C/C(CC(=O)NC(C)(C)C)=N\NC(N)=S the results were KinaseGlo FLuc -1%, VP16 counter inconclusive and RORgamma inh 11µM*.
`COc1cc(NC(=O)c2ccccc2)c(OC)cc1NC(=O)Cc1ccc(Br)cc1` gave VP16 counter 11µM* and RORgamma inh inconclusive.
